Experimental data taken from PubChem BioAssay (NCI).
The panel holds about 83,000 compounds, 20% with a hit somewhere; the sample as a whole holds those more often.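 How to read the values: 0–100, growth inhibition (40 = 60% inhibited); 0, no net growth; -100 to 0, cell death (-40 = 40% of starting cells died; -100 = all dead).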 Values without a mark were called inactive. Active and inactive are the calls of the source. The calls were made as follows: active = growth percent below 10; inactive = the rest.

system: SN12C renal; experiment: NCI-60 one-dose screen, 48 h (100 = growth as untreated, 0 = no growth, -100 = all killed); conditions: 10 µM unless noted

Row | SMILES | growth
1 | CN(C)CC(C)(CN(C)C)C(=O)/C=C/c1c(Cl)cccc1Cl | 50.9%
2 | COc1cc(/C=C/c2ccnc3ccccc23)cc(OC)c1OC | 31%
3 | Cc1cc(C)c([I+]c2c(C)cc(C)cc2C)c(C)c1 | -66.2% (active)
4 | COc1cc(/C=C/C(=O)CC(=O)/C=C/c2ccc(O)c(OC)c2)ccc1O | 79%
5 | CN(C)c1ccc(C(=C2C=CC(=[N+](C)C)C=C2)c2ccc(N(C)C)cc2)cc1 | -67% (active)
6 | COC(=O)c1ccc(=O)c2nc3/c(=C/O)c(O)cc(=O)c3[nH]c12 | -5.75% (active)
7 | CCCCCCCCCCCC[n+]1ccc2ccccc2c1 | -18.4% (active)
8 | COc1cc([C@@H]2c3cc4c(cc3[C@H](OC3OC5COC(c6ccccc6)OC5C(O)C3O)[C@H]3COC(=O)[C@H]23)OCO4)cc(OC)c1OC (stereo not given in full) | 41.8%
9 | NC(=Nc1nc(-c2ccccn2)cc2ccccc12)c1ccccn1 | 26.2%
10 | CN(C)CCN(C)CC(C)(C)C(=O)/C=C/c1ccc(Cl)c(Cl)c1 | -96.2% [100 µM] (active)
11 | CCN(CC)c1ccc(/C=C\C(=O)c2ccc(NC(C)=O)cc2)cc1 | 48.9%
12 | Clc1ccccc1C(c1ccccc1)(c1ccccc1)n1ccnc1 | 48.2%
13 | CCCCOS(=O)(=O)c1ccccc1 | 100%
14 | COc1cc(NC(=O)C2=C(C)NC(C)=C(C(=O)Nc3cc(OC)c(Cl)cc3OC)C2c2cccc([N+](=O)[O-])c2)c(OC)cc1Cl | 32.2%
15 | CCCCCCCCCCCCCCCCCC[S+](C)CC (stereo not given) | 25.7%
